{"source": "ChEMBL document CHEMBL4513216", "about": "“Probing the Open Global Health Chemical Diversity Library for Multistage-Active Starting Points for Next-Generation Antimalarials” (ACS Infect Dis, 2020)", "note": "Out of some 69,000 compounds screened, about 8,600 (12%) showed an effect of 50% or more. Many of the other results were omitted from the sample, so strong results are more common in it than they were.", "data": [{"system": "Plasmodium berghei", "assay": "Screen against P. berghei liver stage (PbLuc), transformed with Luciferase, at 10uM", "format": "functional, HepG2", "settings": "tested at 10 uM", "units": {"INHIBITION": "%"}, "values": [{"compound": "O=C(c1cscn1)N1C[C@H]2CN(Cc3nccs3)C[C@H]2C1", "INHIBITION": 62.5}, {"compound": "Cc1nn(C)c(N2CCOCC2)c1CNC1CCc2ccccc21", "note": "(centres undefined)", "INHIBITION": 7.08}, {"compound": "CC(C)S(=O)(=O)C(C)C(=O)NCc1ccccc1COc1ccccc1", "note": "(centres undefined)", "INHIBITION": -4.12}, {"compound": "O=S1(=O)NC2(CCCN(CCc3ccccc3)C2)COc2ccccc21", "note": "(centres undefined)", "INHIBITION": 24.2}, {"compound": "Cn1cc(C(=O)NCc2cncc3c2CCN(CC2CC2)C3)cn1", "INHIBITION": 28.5}, {"compound": "CC(C)C1CN(S(=O)(=O)N2CCCC2)CCCN1Cc1ccc(F)cc1", "note": "(centres undefined)", "INHIBITION": 65.3}, {"compound": "Cc1ccc(-c2nc(CCNCc3ccncc3)co2)cc1", "INHIBITION": 49.6}, {"compound": "c1cc(CN2CCC3(CC2)CC(N2CCCC2)CO3)co1", "note": "(centres undefined)", "INHIBITION": -4.82}, {"compound": "FC1(F)CCN(Cc2cccnc2)CC12CCN(c1ccccn1)C2", "note": "(centres undefined)", "INHIBITION": 68.2}, {"compound": "O=C(O)c1ccccc1-c1cnc(CNC(=O)C2CCOCC2)nc1", "INHIBITION": -17.35}, {"compound": "CCOCCN1CCN(c2ccc(CN(C)C)cn2)CC1", "INHIBITION": 7.24}, {"compound": "CCN(CCS(=O)(=O)c1ccc(Cl)cc1)Cc1ccc(OC)c(OC)c1", "INHIBITION": 70.5}, {"compound": "COCC(=O)N1C[C@@H](OCc2cccnc2)[C@H]2OCCC[C@@H]21", "INHIBITION": 26.5}, {"compound": "CCN1CCN(CCNC(=O)c2sc(C)nc2C)CC1", "INHIBITION": 1.75}, {"compound": "Cc1ccc(CN2CCc3[nH]nc(C(=O)N(C)C)c3C2)s1", "INHIBITION": 8.74}, {"compound": "Cc1nccn1CCCN1CCCC(c2ccccc2)C1", "note": "(centres undefined)", "INHIBITION": 49.4}, {"compound": "NC1(C(=O)NCC2CCCN(Cc3cccc4nonc34)C2)CCC1", "note": "(centres undefined)", "INHIBITION": 62.8}, {"compound": "CCOCCn1nc(C)cc1C(=O)N(C)Cc1cccc2ncccc12", "INHIBITION": 36}, {"compound": "O=C([C@@H]1CCO[C@@H]2CCN(CCc3ccccc3)C[C@@H]21)N1CCCC1", "INHIBITION": -101}, {"compound": "NC(=O)COc1ccc(CNCc2ccc(Cl)c(F)c2)cc1", "INHIBITION": 0.426}, {"compound": "CC(=O)N1C[C@@H](F)[C@@H](OCc2nc3ccccc3o2)C1", "INHIBITION": -15.6}, {"compound": "O=C(CC1CC1)N1CC[C@H]2OCC[C@@]2(COc2ncccc2F)C1", "INHIBITION": -31.3}, {"compound": "Cn1ncc2c(NCCC34CCCN3CCC4)nc(C3CCCC3)nc21", "INHIBITION": -12.2}, {"compound": "CCCc1nc(C(=O)N(C)Cc2cc(CC)no2)cs1", "INHIBITION": -59.5}, {"compound": "Cc1cc(CCC2CN(CC3(O)CCCCC3)CCO2)ncn1", "note": "(centres undefined)", "INHIBITION": -3.02}, {"compound": "CSCC(=O)N1CCc2nc(C)nc(NCc3ccccc3)c2CC1", "INHIBITION": 37.3}, {"compound": "Cc1cnc(C)c(N2CCCC(CO)(Cc3ccccc3C)C2)n1", "note": "(centres undefined)", "INHIBITION": 68.4}, {"compound": "O=C(O)c1cccnc1CN1CCCC1CCc1ccccc1", "note": "(centres undefined)", "INHIBITION": 51.2}, {"compound": "NC(=O)C1CCCN1Cc1nccn1CC(F)(F)F", "note": "(centres undefined)", "INHIBITION": 30.9}, {"compound": "Cc1cc(CN(C)CC(c2cccs2)N2CCOCC2)on1", "note": "(centres undefined)", "INHIBITION": -48.4}, {"compound": "CC(C)NC1CCc2c(ccc(=O)n2CCN(C)C)C1", "note": "(centres undefined)", "INHIBITION": -33}, {"compound": "CCCN(Cc1ccc(C#N)cc1)Cc1nnsc1Cl", "INHIBITION": 52}, {"compound": "O=C(Cc1ccc2c(c1)OCCO2)NCc1ccc(-n2cncn2)nc1", "INHIBITION": 19.2}, {"compound": "CC(C)n1c2ccccc2c2c1cc(C(=O)N(C)C)n2S(C)(=O)=O", "INHIBITION": 49.4}, {"compound": "CNC(=O)c1cc2c(nc1N(C)C)CCN(c1ncc(C)cn1)CC2", "INHIBITION": 57.5}, {"compound": "Cc1ncsc1-c1nnc(C2CCN(Cc3cccc(Cl)c3)CC2)o1", "INHIBITION": -6.3}, {"compound": "NCc1cccc(-c2cccnc2C(=O)NCCN2CCOCC2)c1", "INHIBITION": 25.8}, {"compound": "CCC(=O)NC(c1ccc(C)cc1)c1cccc(S(C)(=O)=O)c1", "note": "(centres undefined)", "INHIBITION": 34.7}, {"compound": "Cc1noc(CCCC(=O)NCCc2cc3ccccc3[nH]2)n1", "INHIBITION": 7.18}, {"compound": "Cc1cc(NCc2ccccc2CN2CCCCC2)n2ncnc2n1", "INHIBITION": 54.4}, {"compound": "CN1C(=O)C2(CCN(S(=O)(=O)C3CC3)CC2)c2ccccc21", "INHIBITION": -3.51}, {"compound": "Cc1ccc(-n2nc(C)cc2N)nn1", "INHIBITION": -24.2}, {"compound": "CN(C)C[C@H]1OC[C@@H]2CCN(S(=O)(=O)c3ccc(F)cc3)C[C@@H]21", "INHIBITION": 42.7}, {"compound": "CC(C)c1cc(NC(=O)CN2CCC(N3CCNC3=O)CC2)on1", "INHIBITION": 17.3}, {"compound": "CC(C)Oc1ncccc1CNC(=O)NC(C)c1cccs1", "note": "(centres undefined)", "INHIBITION": 43.6}, {"compound": "CC(=O)NCCNC(=O)c1cccc(Cn2nc(C)cc2C)c1", "INHIBITION": -18.9}, {"compound": "Cc1cc(C)n2c(CCCNS(=O)(=O)c3ccccc3)nnc2n1", "INHIBITION": 34.6}, {"compound": "COc1ccccc1C1(CNc2snc(Cl)c2C#N)CCCC1", "INHIBITION": 80.2}, {"compound": "CCC(C)NS(=O)(=O)c1ccc(C=Cc2onc(C)c2NC(C)=O)cc1", "note": "(centres undefined)", "INHIBITION": -9.55}, {"compound": "Cc1ccc2c(n1)N(CCN(C)C)CCN(C(=O)c1cscn1)C2", "INHIBITION": 38.1}, {"compound": "CC1CCN(C(=O)C2CCN(c3ccc(Cl)cc3C#N)CC2)CC1", "INHIBITION": 41}, {"compound": "Cc1nc(C2CCCN2C(=O)CCn2cncn2)no1", "note": "(centres undefined)", "INHIBITION": -85}, {"compound": "Cc1cccc(S(=O)(=O)N2CCCc3c(c(=O)n(C)n3C)C2)c1", "INHIBITION": 70.4}, {"compound": "COc1c(CNCCc2c[nH]c3ccccc23)c(C)nn1C", "INHIBITION": 30.1}]}]}
